25 molecules from ChEMBL document CHEMBL4296182, “CO-ADD screening of NIH NCI Diversity Set V” can be followed below.

Structures are written as SMILES. For part of these data: Results with a measured potency or affinity are listed apart.

What is called Inhibition is the drop in the measured response relative to a control, in per cent.

One experiment relates to Staphylococcus aureus. Kind of experiment: Antibacterial activity against Staphylococcus aureus MRSA ATCC 43300 (CO-ADD:GP_020); MIC in CAMBH media using NBS plates, by Resazurin F(560/590). In kind it is functional. The note with it: Concentration 20 uM, ASSAY_TEST Inhibition of Bacterial Growth, detection method Resazurin, Fluorescence (ex560/em590), MEDIA CAMHB, plate type 384well, CORNING #3640, time 18 hr. For orientation: Alamar Blue is a resazurin reagent that responds to reducing activity.

In another experiment the test system is Acinetobacter baumannii. The experiment is described as follows: Antibacterial activity against Acinetobacter baumannii ATCC 19606 (CO-ADD:GN_034); MIC in CAMBH media using NBS plates, by Resazurin F(560/590). The note with it: Concentration 20 uM, ASSAY_TEST Inhibition of Bacterial Growth, detection method Resazurin, Fluorescence (ex560/em590), MEDIA CAMHB, plate type 384well, CORNING #3640, time 18 hr. It counts as functional.

The test system of a further experiment is Escherichia coli. Kind of experiment: Antibacterial activity against Escherichia coli ATCC 25922 (CO-ADD:GN_001); MIC in CAMBH media using NBS plates, by Resazurin F(560/590). In kind it is functional. The following applies: Concentration 20 uM, ASSAY_TEST Inhibition of Bacterial Growth, detection method Resazurin, Fluorescence (ex560/em590), MEDIA CAMHB, plate type 384well, CORNING #3640, time 18 hr.

The next experiment relates to Klebsiella pneumoniae. The following applies: Concentration 20 uM; ASSAY_TEST Inhibition of Bacterial Growth; detection method Absorption (OD600); MEDIA CAMHB; plate type 384well; NBS; CORNING #3640; time 18 hr.
The subject of a further experiment is Candida albicans. The note with it: 20 µM.
The next experiment concerns Cryptococcus neoformans. The following applies: Concentration 20 uM; ASSAY_TEST Inhibition of Fungal Growth; detection method Resazurin; Absorption (OD600-OD570); plate type 384well; NBS; CORNING #3640.

Turning to `Cc1cc(OCCCCOc2ccc(C#N)cc2)ccc1[N+](=O)[O-]`, the Inhibition is 20.1% in the experiment with Staphylococcus aureus; 6.74% in the experiment with Acinetobacter baumannii; 2.94% with Escherichia coli; 7.99% in the experiment on Klebsiella pneumoniae; 7.31% in the experiment on Candida albicans; -12.2% in the experiment on Cryptococcus neoformans.
As to `Cc1ccc(Nc2ccc(N)cc2S(=O)(=O)O)cc1`, the Inhibition was 11.37% with Staphylococcus aureus; 8.99% in the experiment with Acinetobacter baumannii; -1.31% with Escherichia coli; 9.09% with Klebsiella pneumoniae; 3.65% in the experiment with Candida albicans; -9.37% with Cryptococcus neoformans.
Regarding `CCSc1nc(C)cc(S)n1`, the Inhibition in the experiment on Staphylococcus aureus is 8.56%; with Acinetobacter baumannii, -11.79%; in the experiment on Escherichia coli, 13.36%; with Klebsiella pneumoniae it was 13.31%; in the experiment on Candida albicans, 25.2%; in the experiment on Cryptococcus neoformans it was -6%.
On to `Cc1ccc(Nc2nnc(S)s2)cc1F`, for which the Inhibition in the experiment with Staphylococcus aureus was -5.24%; in the experiment with Acinetobacter baumannii, -6.73%; with Escherichia coli, 5.51%; in the experiment with Klebsiella pneumoniae, 11.86%; with Candida albicans, 12.1%; in the experiment with Cryptococcus neoformans it was 17.67%.
On to `Cc1cc(O)cc2c1[C@H]1CC[C@]3(C)C(=O)CC[C@H]3[C@@H]1C=C2`, for which the Inhibition in the experiment on Staphylococcus aureus is 24.45%; in the experiment with Acinetobacter baumannii, 13.8%; in the experiment on Escherichia coli it was 29.29%; in the experiment on Klebsiella pneumoniae it was -0.57%; with Candida albicans, 12.1%; in the experiment on Cryptococcus neoformans, -1.77%.
With `Cl.Nc1ncnc2c(C3OC(CO)C(O)C3O)c[nH]c12` (stereo not given), the Inhibition with Staphylococcus aureus is 3.2%; with Acinetobacter baumannii, 11.32%; with Escherichia coli, -11.86%; in the experiment on Klebsiella pneumoniae, 9.96%; with Candida albicans, 2.09%; in the experiment with Cryptococcus neoformans, -0.14%.
With `N#Cc1cnn2ccn(C3OC(CO)C(O)C3O)c12` (stereo not given), the Inhibition in the experiment on Staphylococcus aureus is 2.98%; with Acinetobacter baumannii, -3.63%; with Escherichia coli, 8.76%; in the experiment on Klebsiella pneumoniae it was 13.94%; in the experiment with Candida albicans, 4.75%; with Cryptococcus neoformans, -11.71%.
Regarding `CCOC(=O)Nc1c(Cl)n(C)c(=O)n(C)c1=O`, the Inhibition in the experiment on Staphylococcus aureus was -8.24%; with Acinetobacter baumannii, 9.75%; in the experiment on Escherichia coli, -16.55%; in the experiment with Klebsiella pneumoniae, 17.7%; in the experiment on Candida albicans it was 6.3%; in the experiment with Cryptococcus neoformans it was 20.83%.
As for `Br.CN(C)c1n/c(=N/Cc2ccco2)ss1`, the Inhibition in the experiment on Staphylococcus aureus was 15.96%; in the experiment on Acinetobacter baumannii it was 6%; in the experiment with Escherichia coli, 7.56%; in the experiment on Klebsiella pneumoniae, 27.1%; with Candida albicans it was 6.89%; in the experiment with Cryptococcus neoformans, -13.39%.
For the molecule `CC1(C)CCCC2(C)C(OCCO)=CC(=O)C=C12` (stereo not given), the Inhibition in the experiment with Staphylococcus aureus was 7.52%; with Acinetobacter baumannii it was 8.39%; in the experiment on Escherichia coli it was 0.39%; in the experiment on Klebsiella pneumoniae, 20.08%; with Candida albicans, 2.7%; in the experiment on Cryptococcus neoformans, -10.94%.
`Cn1c(SCc2ccccn2)nc2c1c(=O)[nH]c(=O)n2C`: the Inhibition in the experiment with Staphylococcus aureus is 7.99%; with Acinetobacter baumannii it was -7.81%; with Escherichia coli, 13.96%; in the experiment on Klebsiella pneumoniae, 9.58%; with Candida albicans, 0.41%; with Cryptococcus neoformans it was -8.81%.
Take `COC(=O)c1cc(C)nc2c(C)cc3[nH]c4ccccc4c3c12`: the Inhibition with Staphylococcus aureus is -3.37%; in the experiment on Acinetobacter baumannii, -0.23%; in the experiment on Escherichia coli it was -15.24%; in the experiment with Klebsiella pneumoniae, 17.6%; with Candida albicans, 8.78%; in the experiment on Cryptococcus neoformans it was 0.02%.
Turning to `O=c1oc(-c2ccccc2)c(-c2ccccc2)c2ccccc12`, the Inhibition is 13.22% in the experiment on Staphylococcus aureus; 4.08% in the experiment with Acinetobacter baumannii; 7.81% in the experiment with Escherichia coli; 4.41% in the experiment with Klebsiella pneumoniae; 1.88% in the experiment on Candida albicans; -4.28% with Cryptococcus neoformans.
For the molecule `CCN(CC)CCNC(=O)C(Cl)=C1C(Cl)=C(Cl)C(Cl)=C1Cl`, the Inhibition in the experiment on Staphylococcus aureus is 7.61%; in the experiment on Acinetobacter baumannii, 6.92%; in the experiment with Escherichia coli it was -4.74%; with Klebsiella pneumoniae it was 29.33%; with Candida albicans, 1.86%; in the experiment with Cryptococcus neoformans it was -2.01%.
With `Cc1cc(O)c(-c2cc(O)c(C)cc2O)cc1O`, the Inhibition with Staphylococcus aureus was 5.49%; in the experiment on Acinetobacter baumannii it was -9.17%; in the experiment on Escherichia coli, 6.61%; in the experiment with Klebsiella pneumoniae, 0.01%; in the experiment on Candida albicans it was 5.95%; in the experiment with Cryptococcus neoformans, 17.06%.
For `Oc1ccccc1-n1c(-c2ccccc2)ccc1-c1ccccc1`, the Inhibition with Staphylococcus aureus was 3.47%; in the experiment with Acinetobacter baumannii, 1.43%; with Escherichia coli, 1.29%; with Klebsiella pneumoniae, 19.15%; with Candida albicans, 11.1%; in the experiment on Cryptococcus neoformans, -2.48%.
`Cc1ccc([N+](=O)[O-])cc1NC(=O)Nc1ccc(S(N)(=O)=O)cc1`: the Inhibition in the experiment with Staphylococcus aureus is 2.59%; in the experiment with Acinetobacter baumannii it was 7.91%; in the experiment on Escherichia coli it was 0%; with Klebsiella pneumoniae, 0.38%; with Candida albicans it was -0.57%; in the experiment with Cryptococcus neoformans, -7.76%.
Consider `Cc1cc(NC(=O)Nc2cc(Cl)ccc2C)no1`, for which the Inhibition in the experiment on Staphylococcus aureus was -16.99%; in the experiment with Acinetobacter baumannii, 4.24%; in the experiment with Escherichia coli it was -3.34%; in the experiment on Klebsiella pneumoniae it was 4.74%; in the experiment on Candida albicans, 19.4%; in the experiment on Cryptococcus neoformans, -2.52%.
Take `O=C(Nc1ccc(Oc2ccc(NC(=O)Nc3ccc([N+](=O)[O-])cc3)cc2)cc1)Nc1ccc([N+](=O)[O-])cc1`: the Inhibition in the experiment with Staphylococcus aureus is 16.59%; in the experiment on Acinetobacter baumannii, -20.31%; in the experiment with Escherichia coli, 13.56%; in the experiment with Klebsiella pneumoniae, 15.1%; in the experiment with Candida albicans, 1.13%; in the experiment with Cryptococcus neoformans it was -4.65%.
Regarding `CC1=CC(=C2C=CC(=O)C=C2)C=C(C)N1C`, the Inhibition with Staphylococcus aureus is 0.37%; in the experiment with Acinetobacter baumannii, -6.52%; with Escherichia coli, 4.86%; in the experiment with Klebsiella pneumoniae, -4.58%; in the experiment on Candida albicans, 4.83%; with Cryptococcus neoformans, -12.1%.
`NS(=O)(=O)c1ccc(/N=N/c2c(O)c(C(=O)O)cc3ccccc23)cc1`: the Inhibition in the experiment on Staphylococcus aureus was -3.85%; with Acinetobacter baumannii, 10.2%; in the experiment on Escherichia coli, -7.6%; in the experiment with Klebsiella pneumoniae, 18.16%; in the experiment on Candida albicans, -3.08%; with Cryptococcus neoformans, -0.96%.
In the case of `CC(C)(C)c1ccc(C(=O)N2CCOC23CCCCC3)cc1`, the Inhibition in the experiment with Staphylococcus aureus was 6.69%; with Acinetobacter baumannii it was 7.06%; in the experiment with Escherichia coli, 4.56%; in the experiment with Klebsiella pneumoniae it was 2.74%; in the experiment on Candida albicans, 2.86%; in the experiment on Cryptococcus neoformans, -8.62%.
`CCCCOc1ccc(OC(=O)Nc2cc(Cl)ccc2OC)cc1`: the Inhibition in the experiment with Staphylococcus aureus is 13.88%; with Acinetobacter baumannii it was 6.78%; in the experiment on Escherichia coli, 2.93%; with Klebsiella pneumoniae, 11.91%; with Candida albicans it was 0.59%; in the experiment on Cryptococcus neoformans, -2.51%.
Consider `CCN(CC)CCNc1c(C)cc(CO)c(Cl)c1C.O=S(=O)(O)NC1CCCCC1`, for which the Inhibition in the experiment on Staphylococcus aureus is 5.65%; with Acinetobacter baumannii, -16.4%; in the experiment with Escherichia coli it was 16.33%; in the experiment on Klebsiella pneumoniae it was 7.45%; in the experiment on Candida albicans it was 1.43%; in the experiment with Cryptococcus neoformans it was -0.32%.
Regarding `CN(C)N1C(=O)c2c(Cl)c(Cl)c(Cl)c(Cl)c2C1=O`, the Inhibition in the experiment on Staphylococcus aureus came to 2.83%; with Acinetobacter baumannii it was 0.5%; in the experiment on Escherichia coli, 6.02%; with Klebsiella pneumoniae it was 6.84%; in the experiment with Candida albicans, 1.54%; with Cryptococcus neoformans, 46.33%.
